In PubChem BioAssay AID1159580 (chemical genetic matrix, 2015):
Hit rate of the full screen: of about 5,500 compounds, about 2,000 (36%) were called active. Roughly 18% stayed inconclusive and do not appear here. No stated cut-off is given here; in the data, active means normalized growth mostly below about 0.91 (no sharp cut-off); inconclusive means no clear call, values can overlap the other calls; inactive means mostly above about 0.92. Some of the results follow.

Assay: chemical genetic growth profiling, strain panel (AID 1159580);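 further: tested at 20 µM; growth read once vehicle control cultures reached saturation at 30 °C; 1 = growth at the plate median or of vehicle wells; lower values mean less growth of the strain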
Details: growth OD

Measured: normalized growth

Nc1ccc(S(=O)(=O)Nc2ccc(Cl)nn2)cc1
inactive: S. cerevisiae deletion strains, locus YJR043C, strain POL32, hits give low values 0.991 | S. cerevisiae deletion strains, locus YJR066W, strain TOR1, hits give low values 0.926 | S. cerevisiae deletion strains, locus YKL009W, strain mrt4, hits give low values 1.03 | S. cerevisiae deletion strains, locus YKL068W, hits give low values 0.998 | S. cerevisiae deletion strains, locus YKL085W, strain MDH1 (second series), hits give low values 0.992 | S. cerevisiae deletion strains, locus YKL085W, strain MDH1, hits give low values 0.992 | S. cerevisiae deletion strains, locus YKL160W, strain elf1, hits give low values 0.966 | S. cerevisiae deletion strains, locus YKL190W, strain CNB1, hits give low values 1.01 | S. cerevisiae deletion strains, locus YKR001C, strain vps1, hits give low values 0.995 | S. cerevisiae deletion strains, locus YKR026C, strain gcn3, hits give low values 0.982 | S. cerevisiae deletion strains, locus YKR091W, strain srl3, hits give low values 0.996 | S. cerevisiae deletion strains, locus YLL001W, strain dnm1, hits give low values 0.981 | S. cerevisiae deletion strains, locus YLL026W, hits give low values 0.998 | S. cerevisiae deletion strains, locus YLL041C, strain sdh2, hits give low values 0.989 | S. cerevisiae deletion strains, locus YLR027C, strain aat2, hits give low values 0.995 | S. cerevisiae deletion strains, locus YLR039C, strain RIC1, hits give low values 1.06 | S. cerevisiae deletion strains, locus YLR058C, strain SHM2, hits give low values 1.01 | S. cerevisiae deletion strains, locus YLR102C, strain apc9, hits give low values 1 | S. cerevisiae deletion strains, locus YLR113W, strain HOG1, hits give low values 0.984 | S. cerevisiae deletion strains, locus YLR221C, strain rsa3, hits give low values 0.991 | S. cerevisiae deletion strains, locus YLR258W, strain gsy2, hits give low values 0.991 | S. cerevisiae deletion strains, locus YLR262C, strain YPT6 (second series), hits give low values 0.986 | S. cerevisiae deletion strains, locus YLR262C, strain YPT6, hits give low values 1.06 | S. cerevisiae deletion strains, locus YLR268W, strain sec22, hits give low values 1 | S. cerevisiae deletion strains, locus YLR320W, strain mms22, hits give low values 0.969 | S. cerevisiae deletion strains, locus YLR330W, strain CHS5, hits give low values 1.01 | S. cerevisiae deletion strains, locus YLR342W, strain FKS1 (second series), hits give low values 1.05 | S. cerevisiae deletion strains, locus YLR342W, strain FKS1, hits give low values 0.98 | S. cerevisiae deletion strains, locus YLR357W, strain rsc2, hits give low values 0.978 | S. cerevisiae deletion strains, locus YLR370C, strain arc18, hits give low values 0.984 | S. cerevisiae deletion strains, locus YLR371W, strain rom2, hits give low values 1 | S. cerevisiae deletion strains, locus YLR384C, strain iki3, hits give low values 0.993 | S. cerevisiae deletion strains, locus YLR418C, strain cdc73, hits give low values 1.03 | S. cerevisiae deletion strains, locus YML016C, strain PPZ1, hits give low values 1 | S. cerevisiae deletion strains, locus YML032C, strain rad52, hits give low values 1.01 | S. cerevisiae deletion strains, locus YML120C, strain ndi1, hits give low values 0.983 | S. cerevisiae deletion strains, locus YML124C, strain tub3, hits give low values 1.01 | S. cerevisiae deletion strains, locus YMR058W, strain fet3, hits give low values 0.987 | S. cerevisiae deletion strains, locus YMR078C, strain ctf18, hits give low values 1.01 | S. cerevisiae deletion strains, locus YMR125W, strain sto1, hits give low values 0.984 | S. cerevisiae deletion strains, locus YMR129W, hits give low values 0.986 | S. cerevisiae deletion strains, locus YMR205C, strain PFK2, hits give low values 0.97 | S. cerevisiae deletion strains, locus YMR223W, strain ubp8, hits give low values 1.04 | S. cerevisiae deletion strains, locus YMR231W, strain pep5, hits give low values 0.987 | S. cerevisiae deletion strains, locus YMR263W, strain SAP30, hits give low values 0.995 | S. cerevisiae deletion strains, locus YMR307W, strain GAS1, hits give low values 1.04 | S. cerevisiae deletion strains, locus YNL067W, strain RPL9B, hits give low values 0.983 | S. cerevisiae deletion strains, locus YNL071W, strain lat1, hits give low values 0.995 | S. cerevisiae deletion strains, locus YNL183C, strain NPR1, hits give low values 0.927 | S. cerevisiae deletion strains, locus YNL209W, strain ssb2, hits give low values 0.999 | S. cerevisiae deletion strains, locus YNL233W, strain BNI4, hits give low values 0.989 | S. cerevisiae deletion strains, locus YNL248C, strain rpa49, hits give low values 0.994 | S. cerevisiae deletion strains, locus YNL250W, strain rad50, hits give low values 1.03 | S. cerevisiae deletion strains, locus YNL271C, strain bni1, hits give low values 1 | S. cerevisiae deletion strains, locus YNL298W, strain CLA4, hits give low values 1 | S. cerevisiae deletion strains, locus YNL307C, strain MCK1, hits give low values 1.01 | S. cerevisiae deletion strains, locus YNL322C, strain KRE1 (second series), hits give low values 0.976 | S. cerevisiae deletion strains, locus YNR049C, strain mso1, hits give low values 0.995 | S. cerevisiae deletion strains, locus YNR052C, strain pop2, hits give low values 1.01 | S. cerevisiae deletion strains, locus YOL006C, strain TOP1, hits give low values 0.951 | S. cerevisiae deletion strains, locus YOL012C, strain htz1 1.39 | S. cerevisiae deletion strains, locus YOL147C, strain pex11, hits give low values 1 | S. cerevisiae deletion strains, locus YOR001W, strain rrp6, hits give low values 0.995 | S. cerevisiae deletion strains, locus YOR061W, strain CKA2, hits give low values 1 | S. cerevisiae deletion strains, locus YOR069W, strain VPS5, hits give low values 1.01 | S. cerevisiae deletion strains, locus YOR070C, strain gyp1, hits give low values 0.991 | S. cerevisiae deletion strains, locus YOR080W, strain dia2, hits give low values 0.979 | S. cerevisiae deletion strains, locus YOR083W, strain WHI5, hits give low values 0.96 | S. cerevisiae deletion strains, locus YOR106W, strain vam3, hits give low values 0.959 | S. cerevisiae deletion strains, locus YOR136W, strain idh2, hits give low values 0.995 | S. cerevisiae deletion strains, locus YOR144C, strain elg1, hits give low values 0.995 | S. cerevisiae deletion strains, locus YOR184W, strain ser1, hits give low values 1.02 | S. cerevisiae deletion strains, locus YOR231W, strain MKK1, hits give low values 0.991 | S. cerevisiae deletion strains, locus YOR265W, strain rbl2, hits give low values 0.999 | S. cerevisiae deletion strains, locus YOR270C, strain vph1, hits give low values 0.994 | S. cerevisiae deletion strains, locus YOR290C, strain snf2, hits give low values 0.985 | S. cerevisiae deletion strains, locus YOR316C, strain cot1, hits give low values 0.997 | S. cerevisiae deletion strains, locus YPL051W, strain arl3, hits give low values 0.98 | S. cerevisiae deletion strains, locus YPL078C, strain atp4, hits give low values 0.982 | S. cerevisiae deletion strains, locus YPL106C, strain sse1, hits give low values 0.969 | S. cerevisiae deletion strains, locus YPL240C, strain hsp82, hits give low values 0.978 | S. cerevisiae deletion strains, locus YPL256C, strain CLN2, hits give low values 0.962 | S. cerevisiae deletion strains, locus YPR119W, strain clb2, hits give low values 0.999 | S. cerevisiae deletion strains, locus YPR141C, strain kar3, hits give low values 0.995 | S. cerevisiae deletion strains, locus YPR163C, strain tif3, hits give low values 1.01 | S. cerevisiae deletion strains, locus YPR167C, strain met16, hits give low values 1 | S. cerevisiae deletion strains, strain wtn01, hits give low values 1.02 | S. cerevisiae strains, strain wild type, hits give low values 1.01
